# Tested on: Plasmodium falciparum
# Experiment: GSK_TCMDC: Inhibition of Plasmodium falciparum 3D7 in whole red blood cells, using parasite LDH activity as an index of growth. Test compounds present at 2uM
# Type: functional
row,SMILES,Inhibition [%]
1,COc1cc(Nc2nccc(N3CCC(NC(=O)c4cc5ccccc5s4)C3)n2)cc(OC)c1OC (centres undefined),96
2,CCN1CCN(CCCNc2c3ccccc3nc3ccccc23)CC1.Cl,100
3,c1ccn2c(-c3ncnc(NCc4ccc5c(c4)CCO5)n3)cnc2c1,86
4,O=C(Nc1ccc2c(c1)CCC2)c1ccc(N2CCN(c3ccncc3)CC2)cn1.O=C(O)C(F)(F)F,99
5,CC[C@H](C)CNC(=O)c1ccnc(-c2ccc(CNC3Cc4ccccc4C3)cc2)c1.O=C(O)C(F)(F)F,100
6,CN1CCC(NCc2cccc(-c3ccc(S(=O)(=O)NCCc4ccccn4)c(F)c3)c2)CC1.O=C(O)C(F)(F)F,98
7,O=C(NCCCCN1CCC(c2ccc3c(c2OCc2ccccn2)CCCC3)CC1)c1ccc(NC(=O)c2ccc(Cl)cc2)cc1,100
8,Cl.O=C(C=Cc1cccc(F)c1)NC1CCC(CCN2CCc3ccc(-c4cnccn4)cc3CC2)CC1 (centres undefined),100
9,CCCN1CCN(CCCNC(=O)c2cc3c(Cl)nc4ccc(C)cc4c3s2)CC1,97
10,O=C(Nc1cccc([N+](=O)[O-])c1)Nc1cccc(C(F)(F)F)c1,92
11,COc1cccc(-c2ccc3c(-c4ccc(F)cc4)cnc(N)c3c2)c1.O=CO,100
12,C=CCc1cc(Br)ccc1OCCCOc1c(C)nc(N)nc1N.Cl,94
13,COc1ccc(C(=O)N[C@@H](CC(C)C)C(=O)NC2CC[C@@H](C)N(C(=O)Nc3ccc(Cl)cc3)CC2=O)cc1OCCN1CCOCC1 (some centres undefined),96
14,C[C@@H](N)C#Cc1cc2c(Nc3ccc(OCc4cccc(F)c4)c(Cl)c3)ncnc2s1.O=CO,89

# Reference: ChEMBL document CHEMBL1157539, “Thousands of chemical starting points for antimalarial lead identification” (Nature, 2010)
